# About 2,000 (36%) of roughly 5,500 compounds were called active. Another 18% or so got no clear call; they are omitted. Some of the results follow. Values without a mark were called inactive. No stated cut-off is given here; in the data, active means normalized growth mostly below about 0.91 (no sharp cut-off); inconclusive means no clear call, values can overlap the other calls; inactive means mostly above about 0.92.
# Experiment: chemical genetic growth profiling, strain panel (AID 1159580);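 further: tested at 20 µM; growth read once vehicle control cultures reached saturation at 30 °C; 1 = growth at the plate median or of vehicle wells; lower values mean less growth of the strain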
# Conditions: growth OD
structure (smiles),measurement,setting,value
CC(C)(C)CC(C)(C)c1ccc(O)c(Cc2ccc(Cl)cc2Cl)c1,normalized growth,"S. cerevisiae deletion strains, locus YJR075W, strain HOC1, hits give low values",1.01
same,normalized growth,"S. cerevisiae deletion strains, locus YKL009W, strain mrt4, hits give low values",1.01
same,normalized growth,"S. cerevisiae deletion strains, locus YKL068W, hits give low values",1.02
same,normalized growth,"S. cerevisiae deletion strains, locus YKL085W, strain MDH1 (second series), hits give low values",1.01
same,normalized growth,"S. cerevisiae deletion strains, locus YKL085W, strain MDH1, hits give low values",1.01
same,normalized growth,"S. cerevisiae deletion strains, locus YKL160W, strain elf1, hits give low values",1
same,normalized growth,"S. cerevisiae deletion strains, locus YKL190W, strain CNB1, hits give low values",1
same,normalized growth,"S. cerevisiae deletion strains, locus YKR001C, strain vps1, hits give low values",1.01
same,normalized growth,"S. cerevisiae deletion strains, locus YKR026C, strain gcn3, hits give low values",1.02
same,normalized growth,"S. cerevisiae deletion strains, locus YKR091W, strain srl3, hits give low values",1.02
same,normalized growth,"S. cerevisiae deletion strains, locus YLL001W, strain dnm1, hits give low values",1.04
same,normalized growth,"S. cerevisiae deletion strains, locus YLL026W, hits give low values",1.01
same,normalized growth,"S. cerevisiae deletion strains, locus YLL041C, strain sdh2, hits give low values",1.02
same,normalized growth,"S. cerevisiae deletion strains, locus YLR027C, strain aat2, hits give low values",1.01
same,normalized growth,"S. cerevisiae deletion strains, locus YLR039C, strain RIC1, hits give low values",0.985
same,normalized growth,"S. cerevisiae deletion strains, locus YLR058C, strain SHM2, hits give low values",1.01
same,normalized growth,"S. cerevisiae deletion strains, locus YLR102C, strain apc9, hits give low values",1.01
same,normalized growth,"S. cerevisiae deletion strains, locus YLR113W, strain HOG1, hits give low values",1.03
same,normalized growth,"S. cerevisiae deletion strains, locus YLR221C, strain rsa3, hits give low values",0.995
same,normalized growth,"S. cerevisiae deletion strains, locus YLR258W, strain gsy2, hits give low values",1.02
same,normalized growth,"S. cerevisiae deletion strains, locus YLR262C, strain YPT6 (second series), hits give low values",0.981
same,normalized growth,"S. cerevisiae deletion strains, locus YLR262C, strain YPT6, hits give low values",0.974
same,normalized growth,"S. cerevisiae deletion strains, locus YLR268W, strain sec22, hits give low values",1.01
same,normalized growth,"S. cerevisiae deletion strains, locus YLR320W, strain mms22, hits give low values",1.02
same,normalized growth,"S. cerevisiae deletion strains, locus YLR330W, strain CHS5, hits give low values",0.999
same,normalized growth,"S. cerevisiae deletion strains, locus YLR342W, strain FKS1 (second series), hits give low values",0.995
same,normalized growth,"S. cerevisiae deletion strains, locus YLR342W, strain FKS1, hits give low values",1.01
same,normalized growth,"S. cerevisiae deletion strains, locus YLR357W, strain rsc2, hits give low values",1.05
same,normalized growth,"S. cerevisiae deletion strains, locus YLR370C, strain arc18, hits give low values",1.03
same,normalized growth,"S. cerevisiae deletion strains, locus YLR371W, strain rom2, hits give low values",1.01
same,normalized growth,"S. cerevisiae deletion strains, locus YLR384C, strain iki3, hits give low values",1.03
same,normalized growth,"S. cerevisiae deletion strains, locus YLR418C, strain cdc73, hits give low values",1.02
same,normalized growth,"S. cerevisiae deletion strains, locus YML016C, strain PPZ1, hits give low values",1.01
same,normalized growth,"S. cerevisiae deletion strains, locus YML032C, strain rad52, hits give low values",1.02
same,normalized growth,"S. cerevisiae deletion strains, locus YML120C, strain ndi1, hits give low values",1
same,normalized growth,"S. cerevisiae deletion strains, locus YML124C, strain tub3, hits give low values",1.02
same,normalized growth,"S. cerevisiae deletion strains, locus YMR058W, strain fet3, hits give low values",1.01
same,normalized growth,"S. cerevisiae deletion strains, locus YMR078C, strain ctf18, hits give low values",1.01
same,normalized growth,"S. cerevisiae deletion strains, locus YMR125W, strain sto1, hits give low values",1.02
same,normalized growth,"S. cerevisiae deletion strains, locus YMR129W, hits give low values",0.998
same,normalized growth,"S. cerevisiae deletion strains, locus YMR205C, strain PFK2, hits give low values",1.01
same,normalized growth,"S. cerevisiae deletion strains, locus YMR223W, strain ubp8, hits give low values",1.01
same,normalized growth,"S. cerevisiae deletion strains, locus YMR231W, strain pep5, hits give low values",1.03
same,normalized growth,"S. cerevisiae deletion strains, locus YMR263W, strain SAP30, hits give low values",0.998
same,normalized growth,"S. cerevisiae deletion strains, locus YMR307W, strain GAS1, hits give low values",0.972
same,normalized growth,"S. cerevisiae deletion strains, locus YNL067W, strain RPL9B, hits give low values",1.01
same,normalized growth,"S. cerevisiae deletion strains, locus YNL071W, strain lat1, hits give low values",1.03
same,normalized growth,"S. cerevisiae deletion strains, locus YNL128W, strain TEP1, hits give low values",1.02
same,normalized growth,"S. cerevisiae deletion strains, locus YNL153C, strain GIM3, hits give low values",1
same,normalized growth,"S. cerevisiae deletion strains, locus YNL183C, strain NPR1, hits give low values",0.973
same,normalized growth,"S. cerevisiae deletion strains, locus YNL209W, strain ssb2, hits give low values",1.02
same,normalized growth,"S. cerevisiae deletion strains, locus YNL233W, strain BNI4, hits give low values",1.01
same,normalized growth,"S. cerevisiae deletion strains, locus YNL248C, strain rpa49, hits give low values",1.01
same,normalized growth,"S. cerevisiae deletion strains, locus YNL250W, strain rad50, hits give low values",1.02
same,normalized growth,"S. cerevisiae deletion strains, locus YNL271C, strain bni1, hits give low values",1.02
same,normalized growth,"S. cerevisiae deletion strains, locus YNL298W, strain CLA4, hits give low values",1.03
same,normalized growth,"S. cerevisiae deletion strains, locus YNL307C, strain MCK1, hits give low values",1.02
same,normalized growth,"S. cerevisiae deletion strains, locus YNL322C, strain KRE1 (second series), hits give low values",1.02
same,normalized growth,"S. cerevisiae deletion strains, locus YNR049C, strain mso1, hits give low values",1.02
same,normalized growth,"S. cerevisiae deletion strains, locus YNR052C, strain pop2, hits give low values",1.01
same,normalized growth,"S. cerevisiae deletion strains, locus YOL006C, strain TOP1, hits give low values",0.836
same,normalized growth,"S. cerevisiae deletion strains, locus YOL012C, strain htz1",0.945
same,normalized growth,"S. cerevisiae deletion strains, locus YOL147C, strain pex11, hits give low values",1.02
same,normalized growth,"S. cerevisiae deletion strains, locus YOR001W, strain rrp6, hits give low values",1.01
same,normalized growth,"S. cerevisiae deletion strains, locus YOR061W, strain CKA2, hits give low values",1.01
same,normalized growth,"S. cerevisiae deletion strains, locus YOR069W, strain VPS5, hits give low values",1.01
same,normalized growth,"S. cerevisiae deletion strains, locus YOR070C, strain gyp1, hits give low values",1.01
same,normalized growth,"S. cerevisiae deletion strains, locus YOR080W, strain dia2, hits give low values",1.03
same,normalized growth,"S. cerevisiae deletion strains, locus YOR083W, strain WHI5, hits give low values",0.989
same,normalized growth,"S. cerevisiae deletion strains, locus YOR106W, strain vam3, hits give low values",0.988
same,normalized growth,"S. cerevisiae deletion strains, locus YOR136W, strain idh2, hits give low values",1.02
same,normalized growth,"S. cerevisiae deletion strains, locus YOR144C, strain elg1, hits give low values",1.01
same,normalized growth,"S. cerevisiae deletion strains, locus YOR184W, strain ser1, hits give low values",1.01
same,normalized growth,"S. cerevisiae deletion strains, locus YOR231W, strain MKK1, hits give low values",1.03
same,normalized growth,"S. cerevisiae deletion strains, locus YOR265W, strain rbl2, hits give low values",1.01
same,normalized growth,"S. cerevisiae deletion strains, locus YOR270C, strain vph1, hits give low values",0.766 (active)
same,normalized growth,"S. cerevisiae deletion strains, locus YOR290C, strain snf2, hits give low values",1.02
same,normalized growth,"S. cerevisiae deletion strains, locus YOR316C, strain cot1, hits give low values",1.01
same,normalized growth,"S. cerevisiae deletion strains, locus YPL051W, strain arl3, hits give low values",1
same,normalized growth,"S. cerevisiae deletion strains, locus YPL078C, strain atp4, hits give low values",1.02
same,normalized growth,"S. cerevisiae deletion strains, locus YPL106C, strain sse1, hits give low values",1.04
same,normalized growth,"S. cerevisiae deletion strains, locus YPL240C, strain hsp82, hits give low values",1
same,normalized growth,"S. cerevisiae deletion strains, locus YPL241C, strain CIN2, hits give low values",1
same,normalized growth,"S. cerevisiae deletion strains, locus YPL256C, strain CLN2, hits give low values",1.04
same,normalized growth,"S. cerevisiae deletion strains, locus YPR119W, strain clb2, hits give low values",1.01
same,normalized growth,"S. cerevisiae deletion strains, locus YPR141C, strain kar3, hits give low values",1.01
same,normalized growth,"S. cerevisiae deletion strains, locus YPR163C, strain tif3, hits give low values",1.02
same,normalized growth,"S. cerevisiae deletion strains, locus YPR167C, strain met16, hits give low values",1.02
same,normalized growth,"S. cerevisiae deletion strains, strain wtn01, hits give low values",1.01
same,normalized growth,"S. cerevisiae strains, strain wild type, hits give low values",1

# Source: PubChem BioAssay AID1159580 (chemical genetic matrix, 2015)
